# A selection: hits, their analogues and other compounds. The true share with any hit is near 2.5%.
# Mcl1-Bid inh: Mcl-1/Bid interaction inhibition; Q07820; TR-FRET Mcl-1/Bid-Dy647 peptide binding, 1536-well; inhibition, % at 21.7 µM; 0.97% of 220,000 active; AID 1021;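 active = compounds that cut the binding signal by more than half at the single screening dose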;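 also: His-tagged Mcl-1 with europium anti-His antibody binding Bid BH3 peptide; 0% = Mcl-1 plus peptide wells and 100% = peptide-only wells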
# Target sequence (Q07820 whole entry, looked up): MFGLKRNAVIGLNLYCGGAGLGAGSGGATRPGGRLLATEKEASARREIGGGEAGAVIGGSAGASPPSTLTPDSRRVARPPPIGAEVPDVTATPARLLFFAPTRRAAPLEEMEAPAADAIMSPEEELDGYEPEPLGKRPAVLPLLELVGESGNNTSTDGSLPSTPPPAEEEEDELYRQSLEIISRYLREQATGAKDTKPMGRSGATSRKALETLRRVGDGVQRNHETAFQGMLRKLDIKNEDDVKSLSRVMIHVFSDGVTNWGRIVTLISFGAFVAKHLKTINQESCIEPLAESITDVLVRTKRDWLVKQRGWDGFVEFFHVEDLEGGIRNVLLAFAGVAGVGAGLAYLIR
# MCL1 BIM primary: MCL1-BIM-BH3 interaction inhibition (human); GST-MCL1 / FITC-Bim-BH3 fluorescence polarization; inhibition, % at 10.9 µM; 0.68% of 320,000 active;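 active = inhibition above the mean inhibition of all tested compounds plus 3 SD, set per campaign, cut at about 40% in these data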;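 also: 0% = DMSO wells and 100% = unlabeled Bim-BH3 peptide control; higher means more loss of mP so more displacement of Bim peptide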
# 14-3-3 Bad PPI: disrupts binding of bovine 14-3-3 zeta to phospho-Bad peptide; P63103; TR-FRET 14-3-3zeta/Dy647-pBad peptide displacement, 1 h; inhibition, % at 21.7 µM; 0.71% of 220,000 active;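 active = inhibition above about 70%, limit read from the data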;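 also: 0% = full 14-3-3 plus peptide FRET controls and 100% = background without 14-3-3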
# Target sequence (P63103 whole entry, looked up): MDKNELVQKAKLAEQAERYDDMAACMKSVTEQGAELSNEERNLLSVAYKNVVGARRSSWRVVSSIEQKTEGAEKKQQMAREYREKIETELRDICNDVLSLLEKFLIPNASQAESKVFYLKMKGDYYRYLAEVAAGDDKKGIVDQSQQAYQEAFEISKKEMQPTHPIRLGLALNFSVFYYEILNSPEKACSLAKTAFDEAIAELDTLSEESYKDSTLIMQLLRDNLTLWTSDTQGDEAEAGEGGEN
# Mcl1 Noxa PPI: disrupts binding of human Mcl-1 to Noxa peptide; TR-FRET Mcl-1/Noxa peptide binding, 2 h; Q07820; inhibition, % at 21.7 µM; 1.5% of 220,000 active;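 active = compounds that cut the protein-peptide binding signal by more than 50% relative to plate controls in a single-dose test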;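 also: His-tagged Mcl-1 with rhodamine Noxa BH3 peptide and terbium anti-His antibody; 0% = Mcl-1 plus Noxa peptide wells and 100% = peptide-only wells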
# Mcl-1 Bim block: human Bim-Mcl-1 interaction inhibition; Bead-based flow cytometry, Bim peptide-Mcl-1 binding; 0.1% of 190,000 active; AID 1009; Q07820; inhibition, % at 10 µM; in the data active = inhibition above about 40%;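 also: 0% = no compound tracer wells and 100% = peptide blocker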
# Starred values were filed as active, the others as inactive; · = no result shown; [ ] = dose if it differs, or a comment.
SMILES,Mcl1-Bid inh,MCL1 BIM primary,14-3-3 Bad PPI,Mcl1 Noxa PPI,Mcl-1 Bim block
CCCCNC(c1ccccc1)c1ccncc1 (stereo not given),11,4,71*,28,-1
COCCCNc1nc2c(-c3ccc(Cl)cc3)nnn2c2ccccc12,25,7,16,-177,-1
O=C(O)c1ccc(-c2ccc(/C=C3\NC(=O)N(Cc4ccc(Cl)cc4)C3=O)o2)cc1Cl,6,·,13,56*,2
Cc1occc1C(=O)N/N=C/c1ccc(N(C)C)cc1,74*,10,42,37,·
CC(C)NC(=O)c1ccc(CNC(=O)OCC(F)(F)F)cc1,-14,4,24,-5,-2
CCCCC(=O)Nc1ncc(S(=O)(=O)c2ccc([N+](=O)[O-])cc2)s1,·,-6,·,·,·
Cc1ccc(S(=O)(=O)Nc2nc3ccccc3nc2N2CCN(c3ccccc3F)CC2)cc1,4,3,5,51*,-5
Cc1ccc(Cn2c(S(=O)(=O)O)nc3ccccc32)cc1,3,2,81*,16,-2
COc1ccc(CNC(=O)CSc2nnc3c(n2)[nH]c2ccccc23)cc1,·,5,·,·,·
CC(C)C(c1nnnn1C1CCCCC1)N1CCOCC1 (stereo not given),4,1,8,-23,-8
COc1ccc(CN(CC2CCC(C(=O)O)CC2)C(=S)Nc2cc(Cl)ccc2OC)cc1 (stereo not given),-23,3,-3,27,-5
COc1cccc(-n2c(-c3ccco3)nc3nc4ccccc4nc32)c1,-3,0,-5,4,0
Fc1ccccc1COc1ccc(Br)cc1CNCc1ccncc1,20,5,80*,20,-1
COc1ccccc1Oc1c(C)oc2c(CN3CCN(CCO)CC3)c(O)ccc2c1=O,-14,112*,-11,-9,1
CCOc1ccc(-n2c(C)cc(/C=N/NC(=O)C(N)=O)c2C)cc1,-50,6,-14,14,0
O=C(O)c1c[nH]c2c(C(F)(F)F)cccc2c1=O,53*,0,39,7,-1
O=C(OC1CCCCC1)c1ccc2c(c1)C1C=CCC1C(C(=O)O)N2 (stereo not given),98*,·,45,108*,-1
N#C/C(=C\C1=C(N2CCOCC2)C(=C\c2ccc(Cl)cc2)/CC1)C(=O)Nc1ccccc1F,62*,-6,73*[fluorescence artefact?],45,2
CC(=O)c1c(N=CN(C)C)nc(C)nc1-c1ccccc1,89*,3,-3,11,0
COc1ccc2c(c1O)Cc1ccccc1C2=O,2,21,5,52*,0
CC(=O)Nc1ccc(C)c(NC(=S)Nc2ccc(F)cc2)c1,-31,9,-6,16,·
Cc1ccc(S(=O)(=O)N(C)C)cc1NC(=O)c1cc(C(C)(C)C)nn1Cc1ccccc1,16,6,4,3,·
O=C(Nc1ccc2oc(=O)ccc2c1)c1ccc(-c2ccc(Cl)cc2)o1,56*,2,46,-15,-7
CCCCN(CC)CCNc1c(N2CCN(C(=O)OCC)CC2)c(=O)c1=O,-48,2,-8,75*,-2
COc1ccc(C(=O)Nc2cccc(C)c2)cc1S(=O)(=O)N1CCOCC1,76*,0,-7,3,0
SMILES,Mcl1-Bid inh,MCL1 BIM primary,14-3-3 Bad PPI,Mcl1 Noxa PPI,Mcl-1 Bim block
COc1ccccc1OCC(=O)OCC(=O)Nc1sccc1C(N)=O,-36,17,-13,49,-7
Cc1cc(C)cc(NC(=O)C2CCCN(S(=O)(=O)c3c(C)noc3C)C2)c1 (stereo not given),·,7,·,·,·
CCOC(=O)c1c(-c2ccc(C)cc2)csc1NC(=O)/C(C#N)=C/c1ccc(O)c(OC)c1,28,·,15,90*,-6
O=C(NC(Cc1ccccc1)C(=O)Oc1ccc2c(C(F)(F)F)cc(=O)oc2c1)OCc1ccccc1 (stereo not given),-9,41*,-11,5,4
CC(=O)Nc1ccc(S(=O)(=O)N(C)CC(=O)OC2CCCCC2=O)cc1 (stereo not given),·,-1,·,·,·
CCOC(=O)N1CCN(Cc2c(F)cccc2F)CC1,52*,-2,14,28,-3
CCN(CC)C(=O)C1CCCN(Cc2ccc(F)c(F)c2)C1 (stereo not given),7,-3,12,16,-3
COc1ccc2c(c1)c1c(n2C(C)=O)C(OC(C)=O)=NCC1,2,2,-8,18,0
Oc1c(Cl)cc(CN2CCOCC2)c2cccnc12,·,21,·,·,·
CCOC(=O)c1cc(-c2nnc(-c3ccc(Cl)cc3)o2)c(C)nc1C,-11,3,-7,6,40*
Cc1nn(CC(=O)Nc2ccc3c(c2)nc(CCN2CCCCC2)n3C)c(=O)c2ccccc12,-20,3,-15,20,-3
O=C(O)c1ccccc1N/N=C/c1c(Sc2nnnn2-c2ccccc2)nc2ccccn2c1=O,-24,-48,68,78*,·
O=c1cc(CO)oc(C(Nc2ccccn2)c2cccc(F)c2)c1O (stereo not given),46,31,8,52*,0
CCOC(=O)C1=C(N)n2c(s/c(=C\c3cccnc3)c2=O)=C(C(=O)OC)C1c1cccnc1 (stereo not given),·,5,·,·,·
CCOC(=O)c1ccccc1Nc1cc(C)nc2nc(C)nn12,-16,1,4,58*,0
O=C(CSc1nc(-c2ccccc2)nc2c1Cc1ccccc1O2)Nc1ccc(C(=O)O)cc1,88*,·,94*,27,-1
Oc1[nH]c(=S)sc1/C=C1\C(c2ccccc2)=Nc2ccccc21,-3,-73,-9,81*,-6
O=C(CCSc1ccc(Cl)cc1)c1ccco1,·,15,·,·,·
COC(=O)c1cc(N=Nc2sc(N)nc2C)cc(C(=O)OC)c1,-5,3,14,53*,·
Cc1ccccc1N(C(=O)c1csnn1)C(C(=O)NC(C)(C)C)c1cccs1 (stereo not given),-16,5,8,3,-2
Cc1cc(NC(=O)CSc2nc3c(cc2C#N)CCCC3)no1,-67,-4,-2,-81,3
Cc1ccccc1/C=N/Nc1ccnc2cc(Cl)ccc12,52*,1,38,98*,4
O=C(O)C(O)c1ccco1 (stereo not given),-25,·,16,67*,-2
COc1cc(OC)cc(C(=O)NNC(=O)CN2C(=O)NC3(CCCC3)C2=O)c1,·,-3,·,·,·
CCOc1ccccc1Nc1nnc(Cc2ccccc2Cl)c(=O)[nH]1,53*,13,2,25,-8
COc1ccc(S(=O)(=O)N2CCN(c3ccc4nnc(-c5ccccc5)n4n3)CC2)cc1,-2,3,3,-20,1
O=C(COc1ccccc1)Nc1sc2c(c1C(=O)NCc1cccnc1)CCCC2,59*,-9,36,-25,0
COc1cc(/C=C2\SC(c3ccc(C)cc3)=NC2=O)cc(OC)c1O,-23,-98,-8,51*,-3

# Source: PubChem
